In PubChem BioAssay:
Records with an inconclusive call do not appear. The source made the active and inactive calls.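 Rule for the calls, unless noted: active = efflux inhibition above 0.42, the validation set average plus 4 SD; inconclusive = no clear call, values can overlap the other calls; inactive = the rest.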

What was measured:
[1] = rapamycin-like changes in RPL19A-GFP expression – cell-based, S. cerevisiae, multiplex flow cytometry, primary screen (AID 1862; in the data active = percent of DMSO control GFP below about 86%;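 note: lower values mimic rapamycin by blocking the RPL19A rise seen in DMSO cells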); conditions: S. cerevisiae RPL19A-GFP strain, flow cytometry fluorescence, 3 h; at 10 µM; stronger effect = lower value
[2] = TOR pathway GLN3 branch reporter MEP2-GFP changes – S. cerevisiae, multiplex flow cytometry, primary screen (AID 1867;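 active = GFP response, as percent of the DMSO control, above the screen-wide mean plus 3 SD, about 139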;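 note: median GFP channel fluorescence of barcode-gated MEP2-GFP cells measured by flow cytometry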); conditions: S. cerevisiae MEP2-GFP strain, 3 h, at 10 µM, stronger effect = higher value, 100% means same as DMSO wells
[3] = TOR pathway RTG branch CIT2 reporter changes – S. cerevisiae, GFP fusion, multiplex flow cytometry, primary screen (AID 1870;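 active = percent response above a set limit, the screen-wide mean plus 3 SD, cut at about 130% in these data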;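 note: barcoded CIT2-GFP strain pooled with four other GFP strains with rapamycin as positive control; median GFP fluorescence per well over plate mean of DMSO wells so 100% = DMSO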); conditions: S. cerevisiae CIT2-GFP expression, 3 h, at 10 µM, stronger effect = higher value
[4] = TOR pathway LAP4-GFP level changes – S. cerevisiae, multiplex flow cytometry, primary screen (AID 1873;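 active = GFP signal, as percent of the solvent control, above the screen mean plus 3 SD, about 149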); conditions: S. cerevisiae LAP4-GFP expression, 3 h, at 10 µM, stronger effect = higher value
[5] = yeast AGP1-GFP level changes, GLN3 branch – cell-based, multiplex flow cytometry, S. cerevisiae, primary screen (AID 1887;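 active = GFP signal above the screen-wide mean plus 3 SD, that is over about 124.5% of the solvent control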;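 note: AGP1-GFP fusion strain of S. cerevisiae within a five-strain barcoded multiplex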); conditions: 3 h, at 10 µM, stronger effect = higher value
[6] = reduced mouse 2C T cell binding to pMHC/ICAM-1 vesicles – MLPCN validation set, flow cytometry, LFA-1/ICAM-1 modulator project, pilot screen (AID 2523;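 active = response below a set limit, under 55% cells CD8-positive and vesicle-bound, and CD8 cells' 90th-percentile brightness under 279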;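 for vesicle binding response: mean PE anti-B7-1 fluorescence of CD8+ cells relative to row control; 100% = QL9-loaded vesicles with DMSO vehicle in the same plate row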); conditions: 2C mouse CD8+ T cells, at 7 µM, stronger effect = lower value; double positive events: measured here: CD8+/vesicle+ event percentage
[7] = biological target: Integrin beta-1 (Homo sapiens) + Integrin alpha-4 (Homo sapiens) (UniProt P13612+P05556); experiment: alpha4beta1 integrin LIBS antibody binding reduction – U937 cells, HUTS-21 mAb, flow cytometry, validation set, VLA-4 allosteric modulator project, pilot screen (AID 2674;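 active = inhibition above 50%, about 3 SD of the validation set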;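 note: antibody binding induced by the VLA-4 ligand LDV present at three times its Kd; 0% = LDV ligand with antibody and no compound and 100% = antibody without LDV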); conditions: HUTS-21 LIBS mAb binding, at 6.7 µM, stronger effect = higher value, binding induced by LDV ligand
[8] = calorie-restriction mimetic ROS inhibitors, yeast – validation compound set, pilot screen (AID 2706;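 active = superoxide response below 65% of plate, a cut near 3 SD across the whole screen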;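 note: yeast exposed to compound for one week at 30 degrees C before staining; 100% = mean of all compound wells on the same plate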); conditions: S. cerevisiae aging, superoxide DHE fluorescence; at 10 µM; stronger effect = lower value
[9] = biological target: Beta-adrenergic receptor kinase 1 (Homo sapiens) (UniProt P25098); experiment: GRK2 binders displacing RNA aptamer, biochemical, validation, human GRK2, bead flow cytometry (AID 488806;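 active = aptamer binding inhibition above 30%, about 3 SD of noise from non-fluorescent compounds; inactive = inhibition at or below 30%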); conditions: bead-bound GRK2, FAM-aptamer displacement, at 10 µM, stronger effect = higher value
[10] = biological target: Beta-2 adrenergic receptor (Homo sapiens) (UniProt P07550); experiment: agonist-induced loss of surface beta2AR – cell-based, FAP fluorogen, flow cytometry, validation set, pilot screen (AID 504459;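 active = percent response above 42, roughly 3 SD of non-fluorescent test compounds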;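 note: agonist-driven loss of surface beta2AR via internalization measured by FAP dye flow cytometry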); conditions: Am2.2-beta2AR cells, at 10 µM, stronger effect = higher value
[11] = biological target: AP-2 complex subunit beta (Homo sapiens) (UniProt P63010); experiment: beta-arrestin/AP2 interaction blockers – biochemical, validation set, GST-AP2 beads, flow cytometry, pilot screen (AID 504541;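 active = inhibition above 54%, about 3 SD of non-fluorescent compounds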;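 note: AP2 carries R879A mutation and is captured from E. coli lysate; bead-bound FITC arrestin peptide fluorescence measuring arrestin peptide binding to AP2; 0% = DMSO wells and 100% = excess unlabeled arrestin peptide control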); conditions: FITC arrestin peptide, at 10 µM, stronger effect = higher value, AP2 beta2 appendage fragment, R879A mutant
[12] = cytosolic pH regulators acting via V-ATPase – S. cerevisiae, pHLuorin, HTS validation (AID 504600; in the data active = response above about 15%;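 note: plate controls were DMSO for no effect and reference compound for full effect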); conditions: V-ATPase proton transport, at 10 µM, stronger effect = higher value
[13] = system: anti-desmoglein-3 scFv antibody binding to human DSG3; experiment: blockers of pathogenic pemphigus antibody–desmoglein-3 binding – biochemical, validation compound set, bead-based, flow cytometry, pilot screen (AID 588368;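 active = binding below the plate cutoff, the plate median minus 3 SD, with a reading above zero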;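 note: signal is the median channel fluorescence of bead-bound GFP antibody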); conditions: Protein G beads, DSG3-Fc, scFv-GFP binding, at 10 µM, stronger effect = lower value
[14] = Nile Red efflux blockade in pump-expressing yeast – validation compound set, multiplex, phenotypic, pilot screen (AID 588506);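 note: Nile Red retained in cells so higher fluorescence means more efflux inhibition; 0 = negative control wells and 1 = enniatin B 25 µM full block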; conditions: S. cerevisiae pump-expressing triplex, Nile Red efflux flow cytometry; at 10 µM; stronger effect = higher value; the pumps come from Candida albicans
[15] = biological target: ATP-binding cassette sub-family B member 6 (Homo sapiens) (UniProt Q9NP58); experiment: blockers of ABCB6-driven porphyrin uptake – K562-ABCB6 cells, flow cytometry, validation set, pilot screen (AID 588550;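 active = inhibition above the screen-wide mean plus 3 SD, about 51%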;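 note: 0% = DMSO wells and 100% = benzethonium chloride 70 µM positive control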); conditions: K562-ABCB6 porphyrin accumulation, 1 h, at 10 µM, stronger effect = higher value
[16] = AML differentiation inducers, ER-HoxA9 marrow cells – cell-based, GFP/MAC1 double positive, flow cytometry, validation set, primary screen (AID 588685;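 active = differentiation response of at least 50%, scaled between solvent and reference control, from cells with both markers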;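 note: compound exposure lasts four days before antibody staining and flow analysis; 0% = DMSO wells and 100% = 5 µM fulvestrant positive control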); conditions: stronger effect = higher value, normalized: vehicle 0, fulvestrant 100

Sequence of Beta-adrenergic receptor kinase 1 (Homo sapiens) (P25098 whole entry, looked up): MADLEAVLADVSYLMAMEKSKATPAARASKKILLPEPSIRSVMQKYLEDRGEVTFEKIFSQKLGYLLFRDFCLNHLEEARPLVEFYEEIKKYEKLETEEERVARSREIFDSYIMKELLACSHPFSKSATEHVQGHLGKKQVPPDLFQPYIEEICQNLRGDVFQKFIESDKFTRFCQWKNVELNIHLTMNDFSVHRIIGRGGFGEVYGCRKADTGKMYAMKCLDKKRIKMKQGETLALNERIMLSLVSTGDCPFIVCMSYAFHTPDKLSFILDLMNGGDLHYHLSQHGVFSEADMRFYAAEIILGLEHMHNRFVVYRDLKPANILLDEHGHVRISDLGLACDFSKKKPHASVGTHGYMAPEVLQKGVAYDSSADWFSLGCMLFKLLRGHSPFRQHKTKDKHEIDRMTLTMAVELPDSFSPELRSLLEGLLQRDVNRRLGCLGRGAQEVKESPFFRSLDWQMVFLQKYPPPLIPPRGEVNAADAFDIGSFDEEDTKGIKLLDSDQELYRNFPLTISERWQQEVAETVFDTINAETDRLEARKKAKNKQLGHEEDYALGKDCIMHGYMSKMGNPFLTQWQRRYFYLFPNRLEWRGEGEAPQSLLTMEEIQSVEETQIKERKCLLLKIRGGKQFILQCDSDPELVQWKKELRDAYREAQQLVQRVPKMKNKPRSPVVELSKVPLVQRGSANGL
Sequence of ATP-binding cassette sub-family B member 6 (Homo sapiens) (Q9NP58 whole entry, looked up): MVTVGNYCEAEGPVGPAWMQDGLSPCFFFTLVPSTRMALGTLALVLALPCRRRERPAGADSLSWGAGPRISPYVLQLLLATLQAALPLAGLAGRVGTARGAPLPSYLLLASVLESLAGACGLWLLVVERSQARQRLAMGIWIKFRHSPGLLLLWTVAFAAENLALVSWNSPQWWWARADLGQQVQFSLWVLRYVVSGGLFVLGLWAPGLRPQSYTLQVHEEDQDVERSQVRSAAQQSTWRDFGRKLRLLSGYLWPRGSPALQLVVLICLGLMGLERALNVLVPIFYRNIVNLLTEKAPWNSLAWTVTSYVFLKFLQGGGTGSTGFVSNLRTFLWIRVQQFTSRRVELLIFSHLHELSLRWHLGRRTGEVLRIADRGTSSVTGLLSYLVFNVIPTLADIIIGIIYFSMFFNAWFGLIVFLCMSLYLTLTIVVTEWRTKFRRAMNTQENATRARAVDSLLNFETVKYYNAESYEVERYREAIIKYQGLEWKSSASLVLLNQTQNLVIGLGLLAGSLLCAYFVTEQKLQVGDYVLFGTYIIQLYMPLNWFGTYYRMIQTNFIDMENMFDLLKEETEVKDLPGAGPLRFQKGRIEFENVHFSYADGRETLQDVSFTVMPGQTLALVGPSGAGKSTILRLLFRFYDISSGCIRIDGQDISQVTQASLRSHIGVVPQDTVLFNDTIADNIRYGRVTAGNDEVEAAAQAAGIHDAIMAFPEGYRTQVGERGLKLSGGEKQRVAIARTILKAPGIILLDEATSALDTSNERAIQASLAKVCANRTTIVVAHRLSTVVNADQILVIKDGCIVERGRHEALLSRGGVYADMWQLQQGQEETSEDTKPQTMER
Sequence of Integrin beta-1 (Homo sapiens) + Integrin alpha-4 (Homo sapiens) (P05556 whole entry, looked up): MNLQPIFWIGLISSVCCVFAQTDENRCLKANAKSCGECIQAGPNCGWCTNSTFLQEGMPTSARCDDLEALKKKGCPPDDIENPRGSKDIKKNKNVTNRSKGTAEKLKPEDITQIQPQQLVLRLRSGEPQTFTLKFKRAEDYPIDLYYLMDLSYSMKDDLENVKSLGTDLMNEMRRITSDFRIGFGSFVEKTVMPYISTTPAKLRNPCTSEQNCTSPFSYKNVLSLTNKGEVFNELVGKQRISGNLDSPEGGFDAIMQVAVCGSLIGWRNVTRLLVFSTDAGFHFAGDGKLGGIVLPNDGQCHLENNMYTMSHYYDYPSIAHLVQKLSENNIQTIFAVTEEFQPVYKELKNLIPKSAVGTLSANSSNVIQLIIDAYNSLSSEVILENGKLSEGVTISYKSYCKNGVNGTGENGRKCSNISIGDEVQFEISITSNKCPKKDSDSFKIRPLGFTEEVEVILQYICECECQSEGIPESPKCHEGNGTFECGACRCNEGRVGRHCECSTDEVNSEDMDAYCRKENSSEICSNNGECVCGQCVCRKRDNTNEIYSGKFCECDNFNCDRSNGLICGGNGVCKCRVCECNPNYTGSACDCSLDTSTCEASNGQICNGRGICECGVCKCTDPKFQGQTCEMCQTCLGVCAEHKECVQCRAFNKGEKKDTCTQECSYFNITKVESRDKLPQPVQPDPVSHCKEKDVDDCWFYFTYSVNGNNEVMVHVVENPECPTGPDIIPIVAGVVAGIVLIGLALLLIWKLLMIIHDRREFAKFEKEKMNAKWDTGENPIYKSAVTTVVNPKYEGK
Sequence of Integrin beta-1 (Homo sapiens) + Integrin alpha-4 (Homo sapiens) (P13612 whole entry, looked up): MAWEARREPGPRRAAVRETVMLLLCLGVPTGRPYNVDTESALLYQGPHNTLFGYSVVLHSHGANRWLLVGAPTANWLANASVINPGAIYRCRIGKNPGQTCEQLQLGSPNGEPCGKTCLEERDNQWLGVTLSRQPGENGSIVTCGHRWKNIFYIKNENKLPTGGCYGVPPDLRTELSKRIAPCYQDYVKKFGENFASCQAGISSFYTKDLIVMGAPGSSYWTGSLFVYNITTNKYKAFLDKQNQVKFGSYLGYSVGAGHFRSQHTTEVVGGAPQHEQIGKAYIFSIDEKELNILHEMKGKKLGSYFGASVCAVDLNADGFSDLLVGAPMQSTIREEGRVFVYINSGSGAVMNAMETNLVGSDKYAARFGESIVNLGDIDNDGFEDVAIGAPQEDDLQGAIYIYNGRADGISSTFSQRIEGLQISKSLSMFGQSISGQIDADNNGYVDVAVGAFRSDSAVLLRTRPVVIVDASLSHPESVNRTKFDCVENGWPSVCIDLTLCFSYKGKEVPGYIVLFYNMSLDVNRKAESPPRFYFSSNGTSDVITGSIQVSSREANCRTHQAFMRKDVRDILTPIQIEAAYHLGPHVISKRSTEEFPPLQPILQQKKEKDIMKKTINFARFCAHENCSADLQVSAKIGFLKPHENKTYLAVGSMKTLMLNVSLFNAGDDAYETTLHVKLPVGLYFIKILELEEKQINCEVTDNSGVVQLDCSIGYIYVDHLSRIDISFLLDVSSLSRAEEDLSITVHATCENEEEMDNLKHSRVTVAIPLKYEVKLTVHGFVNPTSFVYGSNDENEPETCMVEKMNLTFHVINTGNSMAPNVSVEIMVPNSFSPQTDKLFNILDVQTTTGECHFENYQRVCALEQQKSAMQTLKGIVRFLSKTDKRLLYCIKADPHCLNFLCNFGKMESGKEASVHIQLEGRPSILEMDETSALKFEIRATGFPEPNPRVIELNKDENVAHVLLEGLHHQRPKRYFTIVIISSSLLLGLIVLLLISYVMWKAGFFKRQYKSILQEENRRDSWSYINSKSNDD
Sequence of AP-2 complex subunit beta (Homo sapiens) (P63010 whole entry, looked up, the tested form may be a part, one chain of several): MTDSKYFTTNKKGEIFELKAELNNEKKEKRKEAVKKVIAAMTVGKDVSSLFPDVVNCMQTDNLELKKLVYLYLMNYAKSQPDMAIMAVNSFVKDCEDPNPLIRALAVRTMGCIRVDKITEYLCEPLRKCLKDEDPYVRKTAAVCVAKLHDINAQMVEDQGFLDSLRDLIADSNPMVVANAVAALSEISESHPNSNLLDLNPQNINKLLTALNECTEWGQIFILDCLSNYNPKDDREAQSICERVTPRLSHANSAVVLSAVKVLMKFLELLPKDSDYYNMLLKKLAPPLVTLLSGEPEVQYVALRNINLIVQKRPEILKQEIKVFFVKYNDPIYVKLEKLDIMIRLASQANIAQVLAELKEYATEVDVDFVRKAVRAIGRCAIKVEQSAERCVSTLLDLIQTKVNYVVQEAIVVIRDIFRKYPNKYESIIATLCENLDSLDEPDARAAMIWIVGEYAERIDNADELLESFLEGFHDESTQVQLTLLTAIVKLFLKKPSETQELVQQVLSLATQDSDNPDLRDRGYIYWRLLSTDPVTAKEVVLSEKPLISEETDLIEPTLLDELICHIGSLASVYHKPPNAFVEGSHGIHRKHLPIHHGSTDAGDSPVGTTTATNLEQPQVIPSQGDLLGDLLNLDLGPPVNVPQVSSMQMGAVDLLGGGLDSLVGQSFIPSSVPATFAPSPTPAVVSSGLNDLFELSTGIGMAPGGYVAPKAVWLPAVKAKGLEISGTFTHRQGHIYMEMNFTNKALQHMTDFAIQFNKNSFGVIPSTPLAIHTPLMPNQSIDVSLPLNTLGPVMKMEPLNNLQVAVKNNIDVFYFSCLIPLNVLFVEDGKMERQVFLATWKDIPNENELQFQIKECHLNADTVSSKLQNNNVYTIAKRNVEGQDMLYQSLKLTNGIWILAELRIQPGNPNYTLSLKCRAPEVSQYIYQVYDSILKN
Sequence of Beta-2 adrenergic receptor (Homo sapiens) (P07550 whole entry, looked up): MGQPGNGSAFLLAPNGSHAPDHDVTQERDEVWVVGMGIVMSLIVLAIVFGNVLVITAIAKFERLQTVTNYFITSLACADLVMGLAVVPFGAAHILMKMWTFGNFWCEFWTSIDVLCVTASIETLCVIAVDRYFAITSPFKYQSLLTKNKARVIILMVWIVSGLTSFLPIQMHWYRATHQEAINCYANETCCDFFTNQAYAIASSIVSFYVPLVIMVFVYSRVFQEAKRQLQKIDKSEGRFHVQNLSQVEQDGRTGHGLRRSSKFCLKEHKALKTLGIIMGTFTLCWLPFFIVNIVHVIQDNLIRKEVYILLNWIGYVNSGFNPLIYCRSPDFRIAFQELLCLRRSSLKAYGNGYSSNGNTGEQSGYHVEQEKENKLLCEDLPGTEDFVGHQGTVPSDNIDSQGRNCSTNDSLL

COc1cc2oc(-c3ccc(O)cc3)cc(=O)c2c(OC)c1O
inactive: percent of DMSO control GFP [1] 100% | GFP response vs DMSO [2] 101% | percent response of DMSO control [3] 104% | GFP response vs DMSO [4] 88.2% | GFP response, % of DMSO [5] 98% | vesicle binding response [6] 118% | inhibition [7] -11.8% | superoxide response (% of plate) [8] 107% | aptamer binding inhibition [9] 3% | response [10] -2.51% | inhibition [11] -0.6% | response [12] -4.25% | binding (% of control) [13] 100% | efflux inhibition (fraction of control) [14] -0.16 | inhibition [15] 0% | differentiation response [16] 8.59%
56.3%: double positive events [6]

O=C(CN1C(=O)c2ccccc2S1(=O)=O)Nc1ccccc1
67.7%: double positive events [6]
inactive: percent of DMSO control GFP [1] 95.5% | GFP response vs DMSO [2] 126% | percent response of DMSO control [3] 112% | GFP response vs DMSO [4] 84.2% | GFP response, % of DMSO [5] 92.8% | vesicle binding response [6] 180% | inhibition [7] -72.1% | superoxide response (% of plate) [8] 98.5% | aptamer binding inhibition [9] 0% | response [10] -2.34% | inhibition [11] 7.49% | response [12] -1.17% | binding (% of control) [13] 99% | efflux inhibition (fraction of control) [14] -0.31 | inhibition [15] 5% | differentiation response [16] 10.6%

CC1(C)Cc2nc3sc4c(=O)n(CC(N)=O)cnc4c3cc2CO1
inactive: percent of DMSO control GFP [1] 90.9% | GFP response vs DMSO [2] 134% | percent response of DMSO control [3] 115% | GFP response vs DMSO [4] 73.2% | GFP response, % of DMSO [5] 82.2% | vesicle binding response [6] 159% | inhibition [7] 3.55% | superoxide response (% of plate) [8] 102% | aptamer binding inhibition [9] 10% | response [10] -4.57% | inhibition [11] 12.8% | response [12] -2.49% | binding (% of control) [13] 97% | efflux inhibition (fraction of control) [14] 0.41 | inhibition [15] 14% | differentiation response [16] -9.01%
67.5%: double positive events [6]

COc1c2ccoc2nc2c(OC)cccc12
64.2%: double positive events [6]
inactive: percent of DMSO control GFP [1] 105% | GFP response vs DMSO [2] 101% | percent response of DMSO control [3] 95.8% | GFP response vs DMSO [4] 102% | GFP response, % of DMSO [5] 105% | vesicle binding response [6] 5040% | inhibition [7] 21.4% | superoxide response (% of plate) [8] 82.1% | aptamer binding inhibition [9] 5% | response [10] -6.43% | inhibition [11] -5.75% | response [12] 0.27% | binding (% of control) [13] 97.2% | efflux inhibition (fraction of control) [14] -0.13 | inhibition [15] 6% | differentiation response [16] -15.2%

COc1ccc(-c2csc(-c3cccnc3)n2)cc1C
inactive: percent of DMSO control GFP [1] 98.2% | GFP response vs DMSO [2] 111% | percent response of DMSO control [3] 91% | GFP response vs DMSO [4] 95.7% | GFP response, % of DMSO [5] 84.4% | vesicle binding response [6] 170% | inhibition [7] 0.94% | superoxide response (% of plate) [8] 102% | aptamer binding inhibition [9] 4% | response [10] 3.47% | inhibition [11] 7.91% | response [12] -1.19% | binding (% of control) [13] 102% | efflux inhibition (fraction of control) [14] 0.12 | inhibition [15] 3% | differentiation response [16] 4%
59.8%: double positive events [6]

CCNC(=O)c1c(N)sc2c1CCCCC2
inactive: percent of DMSO control GFP [1] 103% | GFP response vs DMSO [2] 96.3% | percent response of DMSO control [3] 101% | GFP response vs DMSO [4] 90.5% | GFP response, % of DMSO [5] 94.9% | vesicle binding response [6] 262% | inhibition [7] -27.7% | superoxide response (% of plate) [8] 101% | aptamer binding inhibition [9] 1% | response [10] 33.6% | inhibition [11] 9.58% | response [12] -1.51% | binding (% of control) [13] 95.3% | efflux inhibition (fraction of control) [14] 0.12 | inhibition [15] 2% | differentiation response [16] 7.2%
63.8%: double positive events [6]

O=C(O)C1Cc2ccccc2CN1S(=O)(=O)c1ccccc1 (stereo not drawn)
60.9%: double positive events [6]
inactive: percent of DMSO control GFP [1] 98.8% | GFP response vs DMSO [2] 104% | percent response of DMSO control [3] 92.9% | GFP response vs DMSO [4] 118% | GFP response, % of DMSO [5] 96.8% | vesicle binding response [6] 186% | inhibition [7] -12.7% | superoxide response (% of plate) [8] 107% | aptamer binding inhibition [9] 4% | response [10] -23.4% | inhibition [11] 1.65% | response [12] 1.38% | binding (% of control) [13] 104% | efflux inhibition (fraction of control) [14] -0.17 | inhibition [15] 9% | differentiation response [16] 2.4%

COc1c2c(nc3occc13)C(CC=C(C)C)(OC)C(O)CC2 (stereo not drawn)
63.2%: double positive events [6]
inactive: percent of DMSO control GFP [1] 89.1% | GFP response vs DMSO [2] 131% | percent response of DMSO control [3] 110% | GFP response vs DMSO [4] 95.7% | GFP response, % of DMSO [5] 98.2% | vesicle binding response [6] 144% | inhibition [7] -4.21% | superoxide response (% of plate) [8] 95.4% | aptamer binding inhibition [9] 6% | response [10] 3.58% | inhibition [11] -9.37% | response [12] -1.04% | binding (% of control) [13] 103% | efflux inhibition (fraction of control) [14] 0.01 | inhibition [15] 11% | differentiation response [16] 3.28%

COC1CCN(C(=O)c2ccc(OC3CCN(Cc4ccccn4)CC3)cc2)CC1
inactive: percent of DMSO control GFP [1] 104% | GFP response vs DMSO [2] 109% | percent response of DMSO control [3] 104% | GFP response vs DMSO [4] 114% | GFP response, % of DMSO [5] 110% | vesicle binding response [6] 133% | inhibition [7] 9.13% | superoxide response (% of plate) [8] 89.2% | aptamer binding inhibition [9] -2% | response [10] -2.71% | inhibition [11] 26.3% | response [12] -3.44% | binding (% of control) [13] 103% | efflux inhibition (fraction of control) [14] -0.17 | inhibition [15] 8% | differentiation response [16] -2.4%
65%: double positive events [6]
